Data reported in PubChem BioAssay (NCATS).
Several values for one entry are separate records, joined by “and”; a condition that tells them apart may be missing. Equal values may be shown once. Records with an inconclusive call do not appear. Unmarked numbers belong to inactive results. Activity calls are given as the source filed them. Calls come from the whole dose curve; as a rule, active = well fitted curve in the direction sought with a large enough effect; inconclusive = small, poorly fitted or top-dose-only effect, or another doubt; inactive = no such curve, though single readings can be large; an effect the other way counts as inactive or inconclusive.

assay: Quantitative highthroughput screen to assess conditional lethalithy of SEM cells grown in RPMI1640 with dialyzed fetal bovine serum (RPMI+ds) (AID 1963884); details: SEM B-ALL cells, RPMI+dialyzed FBS, CellTiter-Glo viability, 48 h; series mostly up to 45.8 µM; viability: at the top concentration; note: nearly all actives have a fitted effect of over 35% in size;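 for viability: 100% = DMSO control wells and 0% = empty wells without cells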
Outline: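 Each medium arm—HPLM with 10% dialyzed FBS, or RPMI1640 with 5 mM glucose and 10% untreated or dialyzed FBS—was screened against an 11-point, 3-fold compound titration for 48 h at 37 °C, with CellTiter-Glo luminescence as endpoint.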
Potency is the fitted concentration of half-maximal effect.

Q: For `Cc1cc(=O)c2c(O)c3c(O)cc(=O)c4c3c3c(cc(O)c1c23)C(C)(C)C=4O`, which “viability” value is on record?
A: The value was 86.9%.

Q: Which Potency does the source give for `CO[C@H]1/C=C\O[C@@]2(C)Oc3c(C)c(O)c4c(O)c(c5c(nc6cc(C)ccn65)c4c3C2=O)NC(=O)C(C)=CC=C[C@H](C)[C@H](O)[C@@H](C)[C@@H](O)[C@@H](C)[C@H](OC(C)=O)[C@H]1C` here?
A: The Potency was 14.8 µM (active).

Q: For `Cc1onc(-c2ccccc2)c1C(=O)N[C@@H]1C(=O)N2[C@@H](C(=O)O)C(C)(C)S[C@@H]12`, which “viability” value is on record?
A: Its value is 98.7%.

Q: Which Potency does the source give for `CC[C@@]1([C@@H]2O[C@@H]([C@H]3O[C@@](O)(CO)[C@H](C)C[C@H]3C)C[C@H]2C)CC[C@H]([C@]2(C)CC[C@]3(C[C@H](O)[C@@H](C)[C@@H]([C@@H](C)[C@@H](OC)[C@H](C)C(=O)O)O3)O2)O1` here?
A: The Potency was 1.15 µM (active).

Q: Which “viability” value does the source give for `CN1CCN(CCCN2c3ccccc3Sc3ccc(Cl)cc32)CC1` here?
A: The value was 84.2%.

Q: With `CCOC(=O)C1=C[C@]2(CC)CCCN3CCc4c(n1c1ccccc41)[C@@H]32` as the compound, how does the “viability” value read?
A: Its value is 84.4%.

Q: With `C[C@]12CC[C@@H]3c4ccc(O)cc4CC[C@H]3[C@H]1CC[C@H]2O` as the compound, how does the Potency read?
A: The Potency was 20.9 µM (active).

Q: Which Potency does the source give for `CC(=O)ON=C1C(c2c(O)[nH]c3cc(Br)ccc23)=Nc2ccccc21` here?
A: Its Potency is 0.935 µM (active).

Q: Which Potency does the source give for `CC(C)=CCCC(C)=CCCC(C)=CCSc1ccccc1C(=O)O` here?
A: Its Potency is 11.8 µM (active).

Q: For `CCOC(=O)N1CCN([N+]([O-])=NOc2ccc([N+](=O)[O-])cc2[N+](=O)[O-])CC1`, which Potency is on record?
A: The Potency was 4.69 µM (active).

Q: With `Fc1ccc([C@@H]2CCNC[C@H]2COc2ccc3c(c2)OCO3)cc1` as the compound, how does the Potency read?
A: Its Potency is 14.8 µM (active).

Q: Which “viability” value does the source give for `CC(C)N(CC[C@H](c1ccccc1)c1cc(CO)ccc1O)C(C)C` here?
A: The value was 96.1%.

Q: Which Potency does the source give for `Cc1cn2c(-c3cn[nH]c3)cnc2c(Nc2ccc(C(=O)N3CCNCC3)cc2F)n1` here?
A: The Potency was 14.8 µM (active).

Q: Which Potency does the source give for `CCOc1ccccc1N=Nc1c(C)[nH]n(-c2nc(-c3ccccc3)cs2)c1=O` here?
A: Its Potency is 7.43 µM (active).

Q: Which “viability” value does the source give for `CC[C@H](CC[C@@H](C)[C@H]1CC[C@H]2[C@@H]3CC=C4C[C@@H](O)CC[C@]4(C)[C@@H]3CC[C@]12C)C(C)C` here?
A: Its value is 86.9%.

assay: Cellular viability qHTS for adrenocortical cancer (ACC) cell line SW-13 (AID 1963989); details: SW-13 ACC cells viability, CellTiter-Glo, 48 h; activity (max response): stronger effect = lower value; note: nearly all actives have a fitted effect of over 65% in size;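 for activity (max response): cells grown in serum-free medium with ITS supplement; % is set by controls: 0 for no effect and ±100 for the full control effect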
Outline: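 SW-13 cells in ITS-supplemented serum-free DMEM were plated overnight, then exposed for 48 h at 37C to compound titrations (up to 46 uM final). Viability was read by CellTiter-Glo luminescence; four-parameter logistic fits gave IC50 and efficacy.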

Q: With `Cc1cc(=O)c2c(O)c3c(O)cc(=O)c4c3c3c(cc(O)c1c23)C(C)(C)C=4O` as the compound, how does the Potency read?
A: Its Potency is 1.78 µM (active).

Q: With `CC(C)C[C@@H]1NC(=O)[C@@H](C(C)C)NC(=O)[C@@H]2CCCN2C(=O)[C@@H](CC(=O)O)NC(=O)[C@@H](Cc2c[nH]c3ccccc23)NC1=O` as the compound, how does the activity (max response) read?
A: The activity (max response) was -0.875%.

Q: With `COc1cc2c3c(n(CCCN4CCOCC4)c(=O)c2cc1OC)-c1cc2c(cc1C3=O)OCO2` as the compound, how does the Potency read?
A: Its Potency is 2.51 µM (active).

Q: Which activity (max response) does the source give for `COCCCc1sc(-c2ccccc2)nc1C(=O)Nc1ccccc1-c1nc2cc(CN3CCCC3)cnc2s1` here?
A: The activity (max response) was -19.6%.

Q: Which activity (max response) does the source give for `O=C(/C=C/N1C[C@H]2C[C@@H]1CN2c1ccccn1)c1ccccc1O` here?
A: The activity (max response) was -11.7%.

Q: Which activity (max response) does the source give for `CN1C(C(=O)Nc2ccccn2)=C(O)c2ccccc2S1(=O)=O` here?
A: The activity (max response) was -11.3% and -19.8%.

Q: For `Cc1nc(Nc2ncc(C(=O)Nc3c(C)cccc3Cl)s2)cc(N2CCN(CCO)CC2)n1`, which Potency is on record?
A: The Potency was 1.84 µM (active) and 1.41 µM (active).

Q: With `CCc1cnn2c(NCc3ccc[n+]([O-])c3)cc(N3CCCC[C@H]3CCO)nc12` as the compound, how does the Potency read?
A: The Potency was 0.0355 µM (active).

Q: With `Cc1csc(-c2nnc(Nc3ccc(Oc4ncccc4-c4ccnc(N)n4)cc3)c3ccccc23)c1` as the compound, how does the activity (max response) read?
A: Its activity (max response) is -17.7%.

Q: For `C=C[C@@]1(C)CC(=O)[C@]2(O)[C@@]3(C)[C@@H](O)CCC(C)(C)[C@@H]3[C@H](O)[C@H](OC(C)=O)[C@@]2(C)O1`, which activity (max response) is on record?
A: The activity (max response) was 4.29%.

Q: With `Cc1oc(-c2ccccc2)nc1CCC(=O)c1ccc(CC2SC(=O)NC2=O)cc1` (configuration not stated) as the compound, how does the activity (max response) read?
A: Its activity (max response) is -12.1%.

Q: With `CC1=C(C(=O)OC(C)C)C(c2cccc([N+](=O)[O-])c2)C(C(=O)OC2CN(C(c3ccccc3)c3ccccc3)C2)=C(N)N1` (configuration not stated) as the compound, how does the activity (max response) read?
A: The activity (max response) was -4.04%.

Q: With `Fc1ccc([C@@H]2CCNC[C@H]2COc2ccc3c(c2)OCO3)cc1` as the compound, how does the activity (max response) read?
A: Its activity (max response) is -15.4%.

Q: With `CS(=O)(=O)Oc1ccc2c(NC(N)=O)c(C(=O)c3ccc(Cl)cc3Cl)oc2c1` as the compound, how does the activity (max response) read?
A: The activity (max response) was -2.55%.

Q: With `C[C@@H](Oc1cc(-c2cnn(C3CCNCC3)c2)cnc1N)c1c(Cl)ccc(F)c1Cl` as the compound, how does the Potency read?
A: Its Potency is 3.55 µM (active).

Q: With `C=CC(=O)Nc1ccc(F)c(-c2ncnc3[nH]cc(C(=O)OCC)c23)c1` as the compound, how does the Potency read?
A: Its Potency is 22.4 µM (active).

Q: With `CCCCCCCCCCCCCCCCCCNC(=O)OC1CCN(C(=O)OC[C@H](COC(=O)N(Cc2cccc[n+]2CC)C(=O)c2ccccc2OC)OC)CC1` as the compound, how does the Potency read?
A: The Potency was 7.31 µM (active).

Q: Which activity (max response) does the source give for `Cc1c(F)cc(C(=O)NC2CC2)cc1-c1c(F)cn2c(C(C)(C)C)nnc2c1F` here?
A: The activity (max response) was -10.3%.

Q: Which activity (max response) does the source give for `CCOc1ccccc1N=Nc1c(C)[nH]n(-c2nc(-c3ccccc3)cs2)c1=O` here?
A: The activity (max response) was -16.4%.

assay: Cellular viability qHTS for adrenocortical cancer (ACC) cell line NCI-H295R (AID 1963990); details: CellTiter-Glo ATP luminescence, 48 h; series mostly up to 46.1 µM; activity change, negative = viability loss: at the top concentration; note: nearly all actives have a fitted effect of over 60% in size;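 for activity change, negative = viability loss: 0% = DMSO only wells and -100% = full killing with cytotoxic reference compound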
Outline: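 Luminescent ATP read-out (CellTiter-Glo, 20 min RT) after 48 h drug exposure of NCI-H295R cells; a titration up to 46 uM final. Data normalized to doxorubicin (100% inhibition) and DMSO (0%); 4-parameter fit gives IC50, max response.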

Q: For `Cc1cc(=O)c2c(O)c3c(O)cc(=O)c4c3c3c(cc(O)c1c23)C(C)(C)C=4O`, which Potency is on record?
A: The Potency was 2.24 µM (active).

Q: For `CC[C@@]1([C@@H]2O[C@@H]([C@H]3O[C@@](O)(CO)[C@H](C)C[C@H]3C)C[C@H]2C)CC[C@H]([C@]2(C)CC[C@]3(C[C@H](O)[C@@H](C)[C@@H]([C@@H](C)[C@@H](OC)[C@H](C)C(=O)O)O3)O2)O1`, which Potency is on record?
A: Its Potency is 0.715 µM (active).

Q: Which Potency does the source give for `CN1C(C(=O)Nc2ccccn2)=C(O)c2ccccc2S1(=O)=O` here?
A: Its Potency is “inactive”.

Q: For `COc1cc(C(=O)NS(=O)(=O)c2ccccc2C)ccc1Cc1cn(C)c2ccc(NC(=O)OC3CCCC3)cc12`, which Potency is on record?
A: Its Potency is 28.2 µM (active).

Q: For `Cc1csc(-c2nnc(Nc3ccc(Oc4ncccc4-c4ccnc(N)n4)cc3)c3ccccc23)c1`, which “activity change, negative = viability loss” value is on record?
A: The value was -27.9%.

Q: Which “activity change, negative = viability loss” value does the source give for `CS(=O)(=O)Oc1ccc2c(NC(N)=O)c(C(=O)c3ccc(Cl)cc3Cl)oc2c1` here?
A: Its value is -5.28%.

Q: For `NC(=O)c1cnc(N[C@@H]2CCCC[C@@H]2N)nc1Nc1cccc(-n2nccn2)c1`, which Potency is on record?
A: Its Potency is 25.1 µM (active).

Q: Which “activity change, negative = viability loss” value does the source give for `CCOc1ccccc1N=Nc1c(C)[nH]n(-c2nc(-c3ccccc3)cs2)c1=O` here?
A: The value was -22.8%.
